# PubChem BioAssay AID1159580 (chemical genetic matrix, 2015)
# Values joined by “and” are separate entries in the source; they are usually repeats but may differ in a detail not shown here. Equal values may be shown once. Screen size: about 5,500 compounds; about 2,000 (36%) were called active. Inconclusive results (about 18%) are left out. No stated cut-off is given here; in the data, active means normalized growth mostly below about 0.91 (no sharp cut-off); inconclusive means no clear call, values can overlap the other calls; inactive means mostly above about 0.92. This is one part of the list.
# Experiment: chemical genetic growth profiling, strain panel (AID 1159580);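 further: tested at 20 µM; growth read once vehicle control cultures reached saturation at 30 °C; 1 = growth at the plate median or of vehicle wells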
# Details: S. cerevisiae deletion strains, growth OD
structure (smiles),measurement,setting,value
CC(Cc1cccc(C(F)(F)F)c1)NCCOC(=O)c1ccccc1 (configuration not stated),normalized growth,"locus YAL013W, strain DEP1, stronger effect = lower value",0.98 (inactive)
same,normalized growth,"locus YAL021C, strain ccr4, stronger effect = lower value",0.853 (active)
same,normalized growth,"locus YAL026C, strain drs2, stronger effect = lower value",0.582 (active)
same,normalized growth,"locus YAL030W, strain snc1, stronger effect = lower value",0.964 (inactive)
same,normalized growth,"locus YBL061C, strain skt5, stronger effect = lower value",0.968 (inactive)
same,normalized growth,"locus YBR009C, strain hhf1, stronger effect = lower value",0.953 (inactive)
same,normalized growth,"locus YBR021W, strain FUR4, stronger effect = lower value",0.513 (active)
same,normalized growth,"locus YBR023C, strain chs3, stronger effect = lower value",0.936 (inactive)
same,normalized growth,"locus YBR171W, strain sec66, stronger effect = lower value",0.975 (inactive)
same,normalized growth,"locus YBR229C, strain ROT2, stronger effect = lower value",1.01 (inactive)
same,normalized growth,"locus YBR231C, strain swc5, stronger effect = lower value",0.948 (inactive)
same,normalized growth,"locus YBR279W, strain paf1, stronger effect = lower value",0.964 (inactive)
same,normalized growth,"locus YCL011C, strain gbp2, stronger effect = lower value",0.971 (inactive)
same,normalized growth,"locus YCL016C, strain dcc1, stronger effect = lower value",0.969 (inactive)
same,normalized growth,"locus YCL029C, strain bik1, stronger effect = lower value",1.03 (inactive)
same,normalized growth,"locus YCL061C, strain MRC1, stronger effect = lower value",0.978 (inactive)
same,normalized growth,"locus YCL069W, strain vba3, stronger effect = lower value",0.967 (inactive)
same,normalized growth,"locus YCR088W, strain abp1, stronger effect = lower value",0.994 (inactive)
same,normalized growth,"locus YDL005C, strain med2, stronger effect = lower value",0.999 (inactive)
same,normalized growth,"locus YDL035C, strain GPR1, stronger effect = lower value",0.917 (inactive)
same,normalized growth,"locus YDL040C, strain nat1, stronger effect = lower value",0.994 (inactive)
same,normalized growth,"locus YDL074C, strain BRE1, stronger effect = lower value",0.914 (inactive)
same,normalized growth,"locus YDL101C, strain DUN1, stronger effect = lower value",0.996 (inactive)
same,normalized growth,"locus YDL134C, strain PPH21, stronger effect = lower value",0.958 (inactive)
same,normalized growth,"locus YDL185W, strain tfp1, stronger effect = lower value",1.02 (inactive)
same,normalized growth,"locus YDL192W, strain arf1, stronger effect = lower value",0.988 (inactive)
same,normalized growth,"locus YDR001C, strain nth1, stronger effect = lower value",0.992 (inactive)
same,normalized growth,"locus YDR069C, strain doa4, stronger effect = lower value",0.845 (active)
same,normalized growth,"locus YDR101C, strain arx1, stronger effect = lower value",0.999 (inactive)
same,normalized growth,"locus YDR137W, strain rgp1, stronger effect = lower value",0.916 (inactive)
same,normalized growth,"locus YDR150W, strain NUM1, stronger effect = lower value",0.997 (inactive)
same,normalized growth,"locus YDR159W, strain sac3, stronger effect = lower value",0.995 (inactive)
same,normalized growth,"locus YDR162C, strain NBP2, stronger effect = lower value",0.945 (inactive)
same,normalized growth,"locus YDR195W, strain ref2",1.01 (inactive)
same,normalized growth,"locus YDR297W, strain sur2, stronger effect = lower value",0.973 (inactive)
same,normalized growth,"locus YDR318W, strain mcm21, stronger effect = lower value",0.963 (inactive)
same,normalized growth,"locus YDR334W, strain swr1, stronger effect = lower value",0.997 (inactive)
same,normalized growth,"locus YDR335W, strain msn5, stronger effect = lower value",0.959 (inactive)
same,normalized growth,"locus YDR388W, stronger effect = lower value",0.811 (active)
same,normalized growth,"locus YDR392W, strain spt3, stronger effect = lower value",1.03 (inactive)
same,normalized growth,"locus YDR502C, strain sam2, stronger effect = lower value",0.974 (inactive)
same,normalized growth,"locus YEL003W, strain gim4, stronger effect = lower value",0.924 (inactive)
same,normalized growth,"locus YEL037C, strain rad23, stronger effect = lower value",0.973 (inactive)
same,normalized growth,"locus YEL061C, strain CIN8 (second series), stronger effect = lower value",0.988 (inactive)
same,normalized growth,"locus YEL061C, strain CIN8, stronger effect = lower value",0.993 (inactive)
same,normalized growth,"locus YER015W, strain faa2, stronger effect = lower value",0.899 (active)
same,normalized growth,"locus YER016W, strain bim1, stronger effect = lower value",1 (inactive)
same,normalized growth,"locus YER110C, stronger effect = lower value",1.01 (inactive)
same,normalized growth,"locus YER111C, strain swi4, stronger effect = lower value",0.997 (inactive)
same,normalized growth,"locus YER155C, strain BEM2 (second series), stronger effect = lower value",0.934 (inactive)
same,normalized growth,"locus YER155C, strain BEM2, stronger effect = lower value",1.02 (inactive)
same,normalized growth,"locus YER167W, strain BCK2, stronger effect = lower value",0.985 (inactive)
same,normalized growth,"locus YFR010W, strain ubp6, stronger effect = lower value",0.831 (active)
same,normalized growth,"locus YGL078C, strain dbp3, stronger effect = lower value",1.01 (inactive)
same,normalized growth,"locus YGL086W, strain mad1, stronger effect = lower value",0.953 (inactive)
same,normalized growth,"locus YGL167C, strain pmr1, stronger effect = lower value",0.991 (inactive)
same,normalized growth,"locus YGL173C, strain kem1, stronger effect = lower value",0.919 (inactive)
same,normalized growth,"locus YGL227W, strain vid30, stronger effect = lower value",0.995 (inactive)
same,normalized growth,"locus YGL240W, strain doc1, stronger effect = lower value",0.945 (inactive)
same,normalized growth,"locus YGL248W, strain PDE1, stronger effect = lower value",0.957 (inactive)
same,normalized growth,"locus YGL253W, strain hxk2, stronger effect = lower value",0.96 (inactive)
same,normalized growth,"locus YGR078C, strain PAC10, stronger effect = lower value",0.921 (inactive)
same,normalized growth,"locus YGR135W, strain pre9, stronger effect = lower value",0.914 (inactive)
same,normalized growth,"locus YGR229C, strain SMI1, stronger effect = lower value",0.612 (active)
same,normalized growth,"locus YGR252W, strain gcn5, stronger effect = lower value",0.923 (inactive)
same,normalized growth,"locus YHR013C, strain ard1, stronger effect = lower value",0.963 (inactive)
same,normalized growth,"locus YHR027C, strain rpn1, stronger effect = lower value",0.941 (inactive)
same,normalized growth,"locus YHR030C, strain SLT2, stronger effect = lower value",0.833 (active) and 0.974 (inactive)
same,normalized growth,"locus YHR079C, strain IRE1 (second series), stronger effect = lower value",1 (inactive)
same,normalized growth,"locus YHR079C, strain IRE1, stronger effect = lower value",0.981 (inactive)
same,normalized growth,"locus YHR094C, strain hxt1, stronger effect = lower value",1.02 (inactive)
same,normalized growth,"locus YHR129C, strain ARP1, stronger effect = lower value",1 (inactive)
same,normalized growth,"locus YHR142W, strain chs7, stronger effect = lower value",0.925 (inactive)
same,normalized growth,"locus YHR200W, strain rpn10, stronger effect = lower value",0.996 (inactive)
same,normalized growth,"locus YIL066C, strain RNR3, stronger effect = lower value",0.962 (inactive)
same,normalized growth,"locus YIL073C, strain SPO22, stronger effect = lower value",1.14 (inactive)
same,normalized growth,"locus YIL125W, strain kgd1, stronger effect = lower value",1.02 (inactive)
same,normalized growth,"locus YIR030C, strain dcg1, stronger effect = lower value",1 (inactive)
same,normalized growth,"locus YJL092W, strain hpr5, stronger effect = lower value",0.953 (inactive)
same,normalized growth,"locus YJL095W, strain BCK1 (second series), stronger effect = lower value",0.954 (inactive)
same,normalized growth,"locus YJL095W, strain BCK1, stronger effect = lower value",0.614 (active) and 0.976 (inactive)
same,normalized growth,"locus YJL115W, strain asf1, stronger effect = lower value",0.979 (inactive)
same,normalized growth,"locus YJL129C, strain trk1, stronger effect = lower value",0.997 (inactive)
same,normalized growth,"locus YJL134W, strain LCB3, stronger effect = lower value",1 (inactive)
same,normalized growth,"locus YJL154C, strain vps35, stronger effect = lower value",0.986 (inactive)
same,normalized growth,"locus YJL164C, strain tpk1, stronger effect = lower value",0.953 (inactive)
same,normalized growth,"locus YJL166W, strain qcr8, stronger effect = lower value",0.943 (inactive)
same,normalized growth,"locus YJL168C, strain set2, stronger effect = lower value",1 (inactive)
same,normalized growth,"locus YJL187C, strain SWE1 (second series), stronger effect = lower value",0.923 (inactive)
same,normalized growth,"locus YJL187C, strain SWE1, stronger effect = lower value",0.978 (inactive)
same,normalized growth,"locus YJR043C, strain POL32, stronger effect = lower value",1.04 (inactive)
same,normalized growth,"locus YJR066W, strain TOR1, stronger effect = lower value",0.879 (inactive)
